# Laboratory results taken from PubChem BioAssay (NCATS).
# Records with an inconclusive call do not appear. The source made the active and inactive calls. The call rests on the fitted dose curve; in most records, active means well fitted cell-killing curve with a large enough effect; inconclusive means small, poorly fitted or top-dose-only effect, or effect the other way; inactive means no such curve, though single readings can be large or run the other way.
# Assay: Quantitative High-Throughput drug screen in 47 multiple myeloma cell lines against the NCATS MIPE library collection: ARP1_JJKsccF8 cell viability assay (AID 1918928; further: nearly all actives have a fitted effect of over 40% in size)
# Conditions: ARP1 myeloma cells viability, CellTiter-Glo ATP, 48 h; series mostly up to 45.8 µM
# Text: PI: Beverly A. Mock Ph.D.
# Laboratory of Cancer Biology and Genetics,
# Center for Cancer Research, National Cancer Institute,
# National Institute of Health, Bethesda, Maryland
# Drug resistance and disease progression are common in multiple myeloma (MM) patients, underscoring the need for new therapeutic combinations. […] We hypothesized that effective combinations would reduce MYC expression and enhance p16 activity. […] These preclinical data identify potentially useful drug combinations for evaluation in drug-resistant MM and reveal potential mechanisms of combined drug sensitivity.
# Described herein is the primary MIPE qHTS used to cherrypick compounds. Validated compounds were then further tested for potential synergistic activiy.
# [1] Peat TJ, Gaikwad SM, Dubois W, Gyabaah-Kessie N, Zhang S, Gorjifard S, Phyo Z, Andres M, Hughitt VK, Simpson RM, Miller MA, Girvin AT, Taylor A, Williams D, D'Antonio N, Zhang Y, Rajagopalan A, Flietner E, Wilson K, Zhang X, Shinn P, Klumpp-Thomas C, McKnight C, Itkin Z, Chen L, Kazandijian D, Zhang J, Michalowski AM, Simmons JK, Keats J, Thomas CJ, Mock BA. Drug combinations identified by high-throughput screening promote cell cycle transition and upregulate Smad pathways in myeloma. Cancer Lett. 2023 Aug 1;568:216284. doi: 10.1016/j.canlet.2023.216284. Epub 2023 Jun 24. PMID: 37356470; PMCID: PMC10408729.
# SEQUENCE No. (e.g., 1, 2, 3, etc.); […] (e.g., Cells, Incubation, Reagent, etc.); VALUE and DESCRIPTION.
# 1; Cells; 5 uL; white, solid bottom 1536-well Greiner assay plate.
# 2; Compounds; 23 nL; Kalypsis pin tool (Wako USA) equipped with a 1536-well pin head to transfer to the assay plates.
# 3; Incubation; 48 hours; 37C incubation.
# 4; Reagent;5uL; CellTiter Glo (Promega).
# 5; Detector; 425V; Luminescence; Viewlux PerkinElmer.
# NOTES (numbers refer to Sequence numbers above)
# 1. The cell-based screening methods employed in this study were like those previously published. Briefly, the corresponding myeloma cell lines were screened in 1,536-well plates with 500 cells, 5-uL per well for inhibition of cell viability (assessed by measuring ATP levels with CellTiterGlo).
# 2. NCATS MIPE 4.0 library of approved and investigational drugs were added using the Kalypsis pin tool. Wells treated with DMSO only for 100% viability and media only cells for 0% viability were used as controls.
# 3. The assay plates were covered and incubated for 48 hours in a 37C, 5% CO2 incubator with controlled humidity.
# 4. After 48 hours, CellTilter-GloTM luminescent substrate mix (Promega) reagent was added to the assay plate and plates we incubated for 5 min at room temperature.
# 5. Signal was measured as median relative luminescence units on a ViewLux (PerkinElmer) multiplate reader.
# [1] Heske CM, Davis MI, Baumgart JT, Wilson K, Gormally MV, Chen L, Zhang X, Ceribelli M, Duveau DY, Guha R, Ferrer M, Arnaldez FI, Ji J, Tran HL, Zhang Y, Mendoza A, Helman LJ, Thomas CJ. Matrix Screen Identifies Synergistic Combination of PARP Inhibitors and Nicotinamide Phosphoribosyltransferase (NAMPT) Inhibitors in Ewing Sarcoma. Clin Cancer Res. 2017 Dec 1;23(23):7301-7311. doi: 10.1158/1078-0432.CCR-17-1121. Epub 2017 Sep 12. PMID: 28899971; PMCID: PMC6636827.
# Potency means the concentration at half of the fitted maximal effect.
row,Compound,Potency
1,N#Cc1ccc(NC(=O)Nc2ccccc2Br)c2n[nH]nc12,inactive
2,O=C(NCc1ccccc1)c1csc(Nc2ccncn2)n1,23.5 µM (active)
3,COc1cccc2c1CCCC2CCCN1CCN(C2CCCCC2)CC1 (stereo not given),18.7 µM (active)
4,CC(C)C[C@H](CC(=O)O)C(=O)N[C@@H](Cc1c[nH]c2ccccc12)C(=O)N[C@@H](C)c1ccccc1,inactive
5,c1cc(-c2sc(-c3ccncc3)c(-c3ccncc3)c2-c2ccncc2)ccn1,inactive
6,Oc1ccc(C2CCN(c3ccnc4ccccc34)CC2)cc1O,23.5 µM (active)
7,O=C(CCCCCCC(=O)Nc1ccccc1)NO,0.833 µM (active)
8,CC(C)(Cc1ccc2ccccc2c1)NC[C@@H](O)COc1cccc(Cl)c1C#N,inactive
9,Clc1ccc(C(c2ccc(Cl)cc2)n2cc[n+](CC(OCc3ccc(Cl)cc3Cl)c3ccc(Cl)cc3Cl)c2)cc1 (stereo not given),11.8 µM (active)
10,O=c1c(-c2ccc(O)cc2)coc2cc(OC3O[C@H](CO)[C@H](O)[C@H](O)[C@H]3O)cc(O)c12 (stereo not given in full),18.7 µM (active)
11,CN(C)c1cc(NC(=O)CNC(C)(C)C)c(O)c2c1C[C@@H]1C[C@H]3[C@H](N(C)C)C(=O)C(C(N)=O)=C(O)[C@@]3(O)C(=O)C1=C2O,inactive
12,Clc1ccc(-c2nc3sccn3c2C=NOCc2ccc(Cl)c(Cl)c2)cc1,inactive
13,O=C(Nc1cc(Cl)cc2c1[nH]c1cnccc12)c1cccnc1,13.2 µM (active)
14,O=C(NC1CCOCC1)c1ccc(-c2cc(-c3cn[nH]c3-c3ccccn3)ccn2)cc1,inactive
15,O=C(Nc1c(Cl)cncc1Cl)c1ccc(OC(F)F)c(OCC2CC2)c1,inactive
16,Cc1c(O)cccc1C(=O)N[C@@H](CSc1ccccc1)[C@H](O)CN1C[C@H]2CCCC[C@@H]2C[C@@H]1C(=O)NC(C)(C)C,23.5 µM (active)
17,C=C1C(=O)[C@@]23C(CC[C@@H]1[C@H]2O)[C@@]12CO[C@]3(O)[C@@H](O)[C@@H]1C(C)(C)CC[C@@H]2O (stereo not given in full),5.9 µM (active)
18,O=C(O)c1ccccc1C(=O)Nc1ccc(-c2ccccc2)cc1,inactive
19,CNC1CCC(N(Cc2cccc(-c3ccncc3)c2)C(=O)c2sc3c(F)ccc(F)c3c2Cl)CC1 (stereo not given),16.6 µM (active)
20,O=C(CCc1ccc(O)cc1)c1c(O)cc(O)cc1O[C@@H]1O[C@H](CO)[C@H](O)[C@H](O)[C@H]1O,inactive

row,Compound,Potency
1,CCC(CC)[C@H](NC(C)=O)[C@@H]1[C@H](O)[C@@H](C(=O)O)C[C@@H]1N=C(N)N,inactive
2,O=C(O)C=Cc1ccc(O)c(O)c1,26.4 µM (active)
3,CCN(CC)CCOc1ccc(C(=C(Cl)c2ccccc2)c2ccccc2)cc1,inactive
4,O=c1cc(CN2CCOCC2)occ1OCCCCCSc1ccnc2cc(C(F)(F)F)ccc12,20.9 µM (active)
5,NC[C@@H]1O[C@@H](O[C@H]2[C@@H](O)[C@H](O[C@@H]3[C@@H](O)[C@@H](N)C[C@H](N)[C@H]3O[C@H]3O[C@H](CN)[C@@H](O)[C@@H](O)[C@H]3N)O[C@H]2CO)[C@H](N)[C@@H](O)[C@@H]1O,inactive
6,COc1cc(O)c2c(c1)C(=O)c1cc(C)cc(O)c1C2=O,inactive
7,CC(C)(C)NC(=O)Nc1cccc(Nc2ncc(F)c(NC(C)(C)CO)n2)c1,10.5 µM (active)
8,N[C@H](CSC(c1ccccc1)(c1ccccc1)c1ccccc1)C(=O)O,13.2 µM (active)
9,CCOC(=O)O[C@]1(C(=O)OCCl)CC[C@@H]2[C@H]3CCC4=CC(=O)C=C[C@]4(C)[C@@H]3[C@@H](O)C[C@@]21C,0.0372 µM (active)
10,O=C(O)CCC1CCC(c2cc(F)ccc2F)(S(=O)(=O)c2ccc(Cl)cc2)CC1 (stereo not given),inactive
11,CC1(C)CCC(CN2CCN(c3ccc(C(=O)NS(=O)(=O)c4ccc(NCC5CCOCC5)c([N+](=O)[O-])c4)c(Oc4cnc5[nH]ccc5c4)c3)CC2)=C(c2ccc(Cl)cc2)C1,23.5 µM (active)
12,CCOc1ccc(Nc2nc(-c3c(C)nc4ccccn34)cs2)cc1,0.003 µM (active)
13,O=C(Nc1ccccc1-c1cn2c(CN3CCNCC3)csc2n1)c1cnc2ccccc2n1,23.5 µM (active)
14,O=C(O)c1ccc(-c2c[nH]c3ncc(-c4ccccc4)cc23)cc1C1CCCC1,inactive
15,Cc1[nH]c(C=C2C(=O)Nc3ccc(S(=O)(=O)Cc4c(Cl)cccc4Cl)cc32)c(C)c1C(=O)N1CCC[C@H]1CN1CCCC1,23.5 µM (active)
16,COc1ccc(-c2coc3cc(O)ccc3c2=O)cc1,inactive
17,CC(=O)Oc1cc2c(s1)CCN(C(C(=O)C1CC1)c1ccccc1F)C2 (stereo not given),1.32 µM (active)
18,C[C@@H]1CCN(C(=O)CC#N)C[C@H]1N(C)c1ncnc2[nH]ccc12,inactive
19,COCCOC(=O)C1=C(C)NC2=C(C(=O)CC(c3ccccc3OC)C2)C1c1cccc(O)c1 (stereo not given),10.5 µM (active)
20,CC(C)(C)c1cc(C(=O)O)c(NC(=O)Nc2ccc3[nH]ncc3c2)s1,inactive
